Source: ChEMBL document CHEMBL2218924, “A broad activity screen in support of a chemogenomic map for kinase signalling research and drug discovery” (Biochem J, 2013)

How the values were obtained:
[1] = biological target: T1, Protein kinase C zeta type (Homo sapiens) (UniProt Q05513); settings: at 1 µM
T1 sequence (whole entry): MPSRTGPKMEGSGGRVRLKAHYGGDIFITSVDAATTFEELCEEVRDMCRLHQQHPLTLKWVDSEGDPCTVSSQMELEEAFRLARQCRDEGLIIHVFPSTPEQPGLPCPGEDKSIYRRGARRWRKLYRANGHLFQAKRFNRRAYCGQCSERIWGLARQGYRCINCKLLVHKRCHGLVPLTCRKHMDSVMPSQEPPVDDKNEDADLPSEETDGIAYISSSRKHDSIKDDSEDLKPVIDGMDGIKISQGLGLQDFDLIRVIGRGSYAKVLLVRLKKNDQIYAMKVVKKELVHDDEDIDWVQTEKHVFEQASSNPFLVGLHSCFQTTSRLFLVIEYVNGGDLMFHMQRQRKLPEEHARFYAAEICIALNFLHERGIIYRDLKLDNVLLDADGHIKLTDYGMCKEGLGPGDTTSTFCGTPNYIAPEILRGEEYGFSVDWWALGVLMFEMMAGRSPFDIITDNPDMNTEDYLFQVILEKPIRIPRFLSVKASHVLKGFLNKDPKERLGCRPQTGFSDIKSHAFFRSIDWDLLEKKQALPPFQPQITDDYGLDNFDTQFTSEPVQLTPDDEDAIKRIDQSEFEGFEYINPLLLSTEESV

[2] = biological target: T2, Mitogen-activated protein kinase kinase kinase 5 (Homo sapiens) (UniProt Q99683); settings: at 10 µM
T2 sequence (whole entry): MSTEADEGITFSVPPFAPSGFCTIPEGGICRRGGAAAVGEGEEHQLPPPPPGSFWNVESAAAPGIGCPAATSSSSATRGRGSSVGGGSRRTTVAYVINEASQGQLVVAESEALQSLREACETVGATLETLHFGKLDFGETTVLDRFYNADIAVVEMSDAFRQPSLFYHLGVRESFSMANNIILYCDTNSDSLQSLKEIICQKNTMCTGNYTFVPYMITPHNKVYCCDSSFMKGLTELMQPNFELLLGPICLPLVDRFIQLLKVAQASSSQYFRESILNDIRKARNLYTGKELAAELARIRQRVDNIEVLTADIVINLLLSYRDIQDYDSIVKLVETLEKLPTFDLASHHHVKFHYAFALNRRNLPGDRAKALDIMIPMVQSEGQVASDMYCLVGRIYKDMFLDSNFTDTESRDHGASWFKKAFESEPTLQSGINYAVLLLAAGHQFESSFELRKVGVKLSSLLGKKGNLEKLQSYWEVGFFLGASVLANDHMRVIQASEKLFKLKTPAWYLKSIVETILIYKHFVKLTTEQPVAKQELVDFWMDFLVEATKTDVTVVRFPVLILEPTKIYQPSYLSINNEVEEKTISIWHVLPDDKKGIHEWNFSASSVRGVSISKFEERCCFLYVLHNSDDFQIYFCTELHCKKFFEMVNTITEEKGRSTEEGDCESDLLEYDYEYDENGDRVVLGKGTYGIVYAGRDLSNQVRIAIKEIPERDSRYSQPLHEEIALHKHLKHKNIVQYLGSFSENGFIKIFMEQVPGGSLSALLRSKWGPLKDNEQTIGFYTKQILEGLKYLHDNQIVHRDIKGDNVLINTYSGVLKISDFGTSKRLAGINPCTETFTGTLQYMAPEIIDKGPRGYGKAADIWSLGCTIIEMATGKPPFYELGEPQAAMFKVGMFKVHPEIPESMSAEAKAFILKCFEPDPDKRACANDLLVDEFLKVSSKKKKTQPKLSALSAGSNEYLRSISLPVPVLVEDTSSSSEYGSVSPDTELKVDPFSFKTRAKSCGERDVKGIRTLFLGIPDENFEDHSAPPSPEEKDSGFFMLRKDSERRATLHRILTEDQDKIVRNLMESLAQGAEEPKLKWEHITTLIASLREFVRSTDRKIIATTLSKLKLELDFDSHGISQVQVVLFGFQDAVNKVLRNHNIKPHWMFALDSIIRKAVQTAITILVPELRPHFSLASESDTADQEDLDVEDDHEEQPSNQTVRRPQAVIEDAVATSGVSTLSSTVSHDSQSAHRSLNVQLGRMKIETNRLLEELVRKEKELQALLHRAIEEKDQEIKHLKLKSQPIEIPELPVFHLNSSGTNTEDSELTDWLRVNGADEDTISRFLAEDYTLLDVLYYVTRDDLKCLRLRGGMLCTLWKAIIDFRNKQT

[3] = biological target: Tyrosine-protein kinase ABL1 (Homo sapiens) (UniProt P00519); settings: at 1 µM
Sequence of Tyrosine-protein kinase ABL1 (Homo sapiens) (P00519 whole entry): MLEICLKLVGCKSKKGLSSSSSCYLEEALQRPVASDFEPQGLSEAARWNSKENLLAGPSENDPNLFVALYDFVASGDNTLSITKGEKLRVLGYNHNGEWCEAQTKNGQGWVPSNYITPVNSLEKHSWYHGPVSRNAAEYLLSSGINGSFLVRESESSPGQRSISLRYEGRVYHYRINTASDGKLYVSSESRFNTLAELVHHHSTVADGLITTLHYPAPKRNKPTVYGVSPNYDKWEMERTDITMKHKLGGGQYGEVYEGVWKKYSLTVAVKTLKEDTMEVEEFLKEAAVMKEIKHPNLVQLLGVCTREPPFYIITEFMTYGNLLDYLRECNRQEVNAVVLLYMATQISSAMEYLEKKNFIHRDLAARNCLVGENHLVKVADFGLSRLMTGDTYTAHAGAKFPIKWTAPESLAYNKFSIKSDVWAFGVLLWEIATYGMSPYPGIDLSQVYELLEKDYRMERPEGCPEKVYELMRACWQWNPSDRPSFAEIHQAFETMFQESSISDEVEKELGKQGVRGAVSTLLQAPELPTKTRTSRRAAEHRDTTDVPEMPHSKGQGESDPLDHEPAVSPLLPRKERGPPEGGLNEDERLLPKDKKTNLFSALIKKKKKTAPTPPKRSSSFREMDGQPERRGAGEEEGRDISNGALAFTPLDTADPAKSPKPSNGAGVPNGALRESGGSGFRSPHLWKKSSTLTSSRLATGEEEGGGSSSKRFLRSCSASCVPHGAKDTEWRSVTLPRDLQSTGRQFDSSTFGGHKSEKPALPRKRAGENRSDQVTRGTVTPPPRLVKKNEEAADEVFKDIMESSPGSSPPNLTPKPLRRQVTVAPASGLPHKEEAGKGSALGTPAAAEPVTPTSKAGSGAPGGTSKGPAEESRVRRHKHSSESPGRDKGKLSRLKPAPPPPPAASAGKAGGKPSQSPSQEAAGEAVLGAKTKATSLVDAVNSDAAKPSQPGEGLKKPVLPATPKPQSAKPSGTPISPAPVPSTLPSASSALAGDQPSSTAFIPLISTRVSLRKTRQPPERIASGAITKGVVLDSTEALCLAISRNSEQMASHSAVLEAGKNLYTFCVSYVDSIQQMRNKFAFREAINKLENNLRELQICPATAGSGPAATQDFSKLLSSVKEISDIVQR

[4] = biological target: Tyrosine-protein kinase ABL1 (Homo sapiens) (UniProt P00519); settings: at 10 µM
[5] = biological target: Tyrosine-protein kinase ABL2 (Homo sapiens) (UniProt P42684); settings: at 1 µM
Sequence of Tyrosine-protein kinase ABL2 (Homo sapiens) (P42684 whole entry): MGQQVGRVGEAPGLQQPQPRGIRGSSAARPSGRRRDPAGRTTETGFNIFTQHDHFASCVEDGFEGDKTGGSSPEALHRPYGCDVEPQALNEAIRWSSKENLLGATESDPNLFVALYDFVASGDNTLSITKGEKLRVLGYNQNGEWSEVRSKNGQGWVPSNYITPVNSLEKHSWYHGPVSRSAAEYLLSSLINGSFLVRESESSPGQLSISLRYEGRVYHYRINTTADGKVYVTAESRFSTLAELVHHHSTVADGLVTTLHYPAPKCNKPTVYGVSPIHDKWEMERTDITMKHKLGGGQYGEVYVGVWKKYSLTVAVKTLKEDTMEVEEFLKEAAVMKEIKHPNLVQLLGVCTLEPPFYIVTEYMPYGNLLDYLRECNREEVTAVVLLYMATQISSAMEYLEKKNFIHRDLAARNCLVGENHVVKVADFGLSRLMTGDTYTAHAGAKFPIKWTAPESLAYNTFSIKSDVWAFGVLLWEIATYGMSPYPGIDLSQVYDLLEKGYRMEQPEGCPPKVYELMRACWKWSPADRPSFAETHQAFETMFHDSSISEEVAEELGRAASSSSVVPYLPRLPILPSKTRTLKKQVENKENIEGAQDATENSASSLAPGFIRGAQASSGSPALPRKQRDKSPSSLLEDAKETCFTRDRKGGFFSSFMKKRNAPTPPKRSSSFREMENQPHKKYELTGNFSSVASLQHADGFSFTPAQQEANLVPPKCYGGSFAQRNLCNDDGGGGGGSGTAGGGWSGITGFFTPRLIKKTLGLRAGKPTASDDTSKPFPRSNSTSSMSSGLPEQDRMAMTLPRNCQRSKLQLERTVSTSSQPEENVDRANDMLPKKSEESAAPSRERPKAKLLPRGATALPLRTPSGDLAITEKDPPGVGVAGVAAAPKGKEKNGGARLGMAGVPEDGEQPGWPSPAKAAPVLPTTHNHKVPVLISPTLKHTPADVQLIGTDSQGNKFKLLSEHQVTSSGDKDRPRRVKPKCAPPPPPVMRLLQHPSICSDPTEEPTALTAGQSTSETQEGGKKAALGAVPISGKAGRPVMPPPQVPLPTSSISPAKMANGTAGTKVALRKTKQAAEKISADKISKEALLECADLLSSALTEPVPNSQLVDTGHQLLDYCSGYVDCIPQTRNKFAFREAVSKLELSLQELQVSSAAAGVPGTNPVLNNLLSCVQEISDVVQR

[6] = biological target: Tyrosine-protein kinase ABL2 (Homo sapiens) (UniProt P42684); settings: at 10 µM
[7] = biological target: T3, Aurora kinase A (Homo sapiens) (UniProt O14965); settings: at 1 µM
T3 sequence (whole entry): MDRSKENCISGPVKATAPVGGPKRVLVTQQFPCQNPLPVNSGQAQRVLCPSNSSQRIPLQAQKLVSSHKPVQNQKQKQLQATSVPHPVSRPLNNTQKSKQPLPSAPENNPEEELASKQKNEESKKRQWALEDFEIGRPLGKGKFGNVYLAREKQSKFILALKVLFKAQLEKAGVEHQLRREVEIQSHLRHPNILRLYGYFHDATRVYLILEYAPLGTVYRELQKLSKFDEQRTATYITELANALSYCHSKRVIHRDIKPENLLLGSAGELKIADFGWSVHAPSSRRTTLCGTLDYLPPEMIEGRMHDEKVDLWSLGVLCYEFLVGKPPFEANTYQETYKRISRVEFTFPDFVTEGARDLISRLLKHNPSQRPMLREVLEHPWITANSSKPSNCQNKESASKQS

[8] = biological target: T3, Aurora kinase A (Homo sapiens); settings: at 10 µM
[9] = biological target: Aurora kinase B (Homo sapiens) (UniProt Q96GD4); settings: at 1 µM
Sequence of Aurora kinase B (Homo sapiens) (Q96GD4 whole entry): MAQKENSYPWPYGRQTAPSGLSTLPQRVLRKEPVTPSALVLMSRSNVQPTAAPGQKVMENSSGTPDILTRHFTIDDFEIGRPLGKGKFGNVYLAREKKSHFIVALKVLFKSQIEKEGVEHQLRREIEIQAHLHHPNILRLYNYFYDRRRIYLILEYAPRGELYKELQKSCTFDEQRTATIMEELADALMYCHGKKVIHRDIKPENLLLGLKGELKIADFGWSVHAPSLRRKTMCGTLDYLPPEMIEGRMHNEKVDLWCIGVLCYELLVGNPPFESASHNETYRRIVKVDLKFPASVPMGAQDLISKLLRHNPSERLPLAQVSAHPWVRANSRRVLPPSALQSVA

[10] = biological target: Aurora kinase B (Homo sapiens) (UniProt Q96GD4); settings: at 10 µM

Row | Compound | residual activity [1] | residual activity [2] [%] | residual activity [3] [%] | residual activity [4] [%] | residual activity [5] [%] | residual activity [6] [%] | residual activity [7] [%] | residual activity [8] [%] | residual activity [9] [%] | residual activity [10] [%]
1 | O=c1cc(-c2cccc3c2Sc2ccccc2S3)oc(N2CCOCC2)c1 | 107% (inactive) | 98 | 99 | 89 | 97 | 90 | 101 | 120 | 105 | 92
2 | Nc1n[nH]c2nnc(-c3c(-c4ccccc4)nn4ccccc34)cc12 | 116% (inactive) | 100 | 64 | 19 | 66 | 18 | 105 | 92 | 91 | 41
3 | Cc1ccc(S(=O)(=O)/C=C/C#N)cc1 | 102% (inactive) | 115 | 104 | 97 | 91 | 97 | 118 | 103 | 105 | 88
4 | O=C1NC(=O)c2c1c1c3ccccc3[nH]c1c1[nH]c3cc(Br)ccc3c21 | 98% (inactive) | 86 | 98 | 82 | 109 | 87 | 93 | 75 | 5 | 4
5 | Cn1cnc2cc3c(Nc4cccc(Br)c4)ncnc3cc21 | 99% (inactive) | 107 | 29 | 10 | 42 | 14 | 78 | 45 | 45 | 6
6 | Cc1nc2cc3nc(-c4cccs4)cnc3cc2n1C | 99% (inactive) | 112 | 90 | 52 | 95 | 83 | 88 | 69 | 80 | 16
7 | Cc1ccc(NC2=CC(=O)c3sc(C)nc3C2=O)cc1 | 100% (inactive) | 116 | 99 | 82 | 122 | 91 | 116 | 96 | 104 | 68
8 | Cc1cc2ncc(-c3ccccc3)nc2cc1C | 106% (inactive) | 83 | 92 | 87 | 96 | 103 | 77 | 96 | 87 | 75
9 | Oc1c2ccccc2c2c3c(cccc13)N=N2 | 110% (inactive) | 5 | 83 | 56 | 87 | 72 | 19 | 2 | 1 | 0
10 | Oc1ccc(Nc2nc(-c3ccc(Cl)cc3)cs2)cc1 | 115% (inactive) | 105 | 94 | 75 | 101 | 72 | 115 | 122 | 124 | 71
11 | CC(C)n1cnc2c(NCc3ccccc3)nc(NCCCO)nc21 | 98% (inactive) | 102 | 96 | 81 | 93 | 89 | 109 | 114 | 99 | 85
12 | O=[N+]([O-])c1ccc(-c2nc(-c3ccc(F)cc3)c(-c3ccncc3)[nH]2)cc1 | 113% (inactive) | 100 | 95 | 95 | 82 | 46 | 103 | 109 | 114 | 90
13 | Cc1nc(-c2ccccc2)c(-c2ccncc2)o1 | 113% (inactive) | 85 | 26 | 33 | 62 | 45 | 122 | 86 | 44 | 25
14 | COc1ccc(C(=O)Nc2sc3c(c2C(N)=O)CCCC3)cc1OC | 96% (inactive) | 109 | 87 | 86 | 126 | 101 | 93 | 96 | 69 | 46
15 | CN(C)CCCn1cc(C2=C(c3c[nH]c4ccccc34)C(=O)NC2=O)c2ccccc21 | 72% (inactive) | 108 | 108 | 108 | 90 | 76 | 100 | 80 | 31 | 7
16 | CC(=O)O/N=C1\C(=C2\C(=O)Nc3cc(Br)ccc32)Nc2ccccc21 | 108% (inactive) | 94 | 60 | 7 | 31 | 4 | 41 | 17 | 19 | 6
17 | c1ccc(-c2n[nH]cc2-c2ccnc3ccccc23)nc1 | 108% (inactive) | 105 | 69 | 14 | 64 | 18 | 99 | 103 | 75 | 51
